The nature of assay [1]: CCTE_Shafer_MEA_dev_firing_rate_mean: CCTE's Neural Network Formation Assay for Mean Firing Rate, Shafer Lab (AID 2284031).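 For AC50: curve fitted for loss of firing so AC50 reflects decreased mean firing rate.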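 Note: AUC of well mean spike rate recorded on DIV 5 7 9 and 12.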 The method, boiled down:
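Developing rat cortical networks on MEA plates undergo 12-day compound exposure. Firing frequency, averaged across active electrodes, is integrated as area under the curve over four recording days, referenced to DMSO.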

Assay [2] can be described thus: CCTE_Harrill_HTTr_Apoptosis_MCF7: CCTE's 6-hour Apoptosis Assessment for the High-Throughput Transcriptomics (HTTr) Platform, in MCF-7 cells cultured in DMEM + 10% fetal bovine serum, Harrill Lab (AID 2284011). The method, boiled down:
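MCF-7 cells in DMEM + 10% fetal bovine serum were exposed to chemicals for 6 hours over an eight-point dilution series. Caspase-3/7 activation was imaged by high content imaging with CellEvent Caspase 3/7 Green; bidirectional fitting used DMSO as baseline.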

A short description of assay [3]: CCTE_Harrill_HTTr_CellCount_MCF7: CCTE's Cell Proliferation Assessment for the High-Throughput Transcriptomics (HTTr) Platform, Harrill Lab (AID 2284012; active = hit-call score of the fitted dose curve at least 0.9, where 1 is the maximum;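 note: count of Hoechst-stained nuclei per well by high-content imaging in MCF-7 cells; cells exposed to compound for six hours; intended direction is loss of nuclei count meaning fewer cells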). The method, boiled down: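 Nuclei counting (Hoechst, high content imaging) in MCF-7 after a 6 h treatment at eight concentrations. Activity fitted bidirectionally, DMSO as negative control.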
Assay [4] can be described thus: CCTE_Shafer_MEA_acute_burst_number: CCTE's Neural Acute Assay for Single-Electrode Bursts, Shafer Lab (AID 2284013). The method, boiled down: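 Primary rat cortical neurons on 16-electrode MEA wells, treated on DIV 13 or 15 with compound at 0.03-40 uM. Single-electrode burst count from 40-min recordings at 37 C before and after exposure; percent change from baseline per well, DMSO negative control.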

A short description of assay [5]: CCTE_Shafer_MEA_acute_burst_duration_mean: CCTE's Neural Acute Assay for Mean Burst Duration, Shafer Lab (AID 2284014).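 Note: hits are decreases in mean burst duration relative to DMSO controls.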 The method, boiled down: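 Rat primary cortical neurons on 48-well MEA, treated at DIV 13 or 15 with 0.03-40 uM in at least 3 wells. Value is percent change in mean burst duration, comparing 40 min recordings at 37 C before and during exposure.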

A short description of assay [6]: CCTE_Shafer_MEA_acute_per_burst_spike_number_mean: CCTE's Neural Acute Assay for Average Number of Spikes Per Burst, Shafer Lab (AID 2284015).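 Note: hits are decreases in mean spikes per burst versus baseline.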 The method, boiled down: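 Read-out: percent change in mean spikes per burst, each well's post-exposure 40-min recording versus its own 40-min baseline. Rat cortical cultures, DIV 13 or 15, compounds 0.03-40 uM; DMSO is negative control, loss-of-signal fitting.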

Assay [7] can be described thus: CCTE_Shafer_MEA_acute_interburst_interval_mean: CCTE's Neural Acute Assay for Mean Interburst Interval, Shafer Lab (AID 2284016).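 Note: percent change of mean interburst interval versus each well's own pre-dose baseline; curves fitted for decrease in interburst interval relative to DMSO.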 The method, boiled down:
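Rat cortical cultures, DIV 13/15; 20 min equilibration, 40 min baseline, compound 0.03-40 uM, 40 min re-recording, 37 C. Spikes detected at 8x rms noise (300-5000 Hz band-pass). Endpoint: % change in interburst interval, fitted in loss direction vs DMSO.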

A short description of assay [8]: CCTE_Shafer_MEA_acute_burst_percentage_mean: CCTE's Neural Acute Assay for Percentage of Spikes in a Burst, Shafer Lab (AID 2284017).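 Note: curve fitted for loss of signal so potency reflects decreased burst percentage.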 The method, boiled down: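 Rat cortical cultures, DIV 13/15, 37 C. Spikes detected at 8x rms noise (300-5000 Hz band-pass). Burst spikes/total spikes averaged across electrodes per well; % change post- vs pre-treatment (40 min each), loss-of-signal fit vs DMSO.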

A short description of assay [9]: CCTE_Shafer_MEA_acute_burst_percentage_std: CCTE's Neural Acute Assay for Standard Deviation of Burst Percentage, Shafer Lab (AID 2284018).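 Note: fitted in the negative direction so actives lower burst percentage SD.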 The method, boiled down:
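Rat primary cortical neurons on 48-well MEAs, DIV 13 or 15, 37 C. 40-min baseline then 40-min recording with compound (0.03-40 uM); well-level SD of per-electrode burst spike percentage, expressed as percent change from baseline.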

The nature of assay [10]: CCTE_Shafer_MEA_acute_per_network_burst_spike_number_mean: CCTE's Neural Acute Assay for Average Number of Spikes in a Network Burst, Shafer Lab (AID 2284019). The method, boiled down: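 Rat primary cortical neurons on 48-well MEA at DIV 13 or 15, 37 C; compounds 0.03-40 uM, at least three wells each. 40-min baseline then 40-min exposure recording; percent change in mean spikes per network burst.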

The nature of assay [11]: CCTE_Shafer_MEA_acute_per_network_burst_spike_number_std: CCTE's Neural Acute Assay for Standard Deviation of Number of Spikes in a Network Burst, Shafer Lab (AID 2284020).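 Note: fitted for decrease in spike-number SD versus DMSO so actives lower it.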 The method, boiled down:
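Rat primary cortical neurons on 48-well MEA (16 electrodes/well), treated DIV 13 or 15 at 0.03-40 uM, ≥3 wells per compound. 40 min recordings at 37 C before and after dosing; value is percent change in network-burst spike-number SD, negative direction vs DMSO.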

A short description of assay [12]: CCTE_Shafer_MEA_acute_per_network_burst_electrodes_number_mean: CCTE's Neural Acute Assay for Mean Number of Electrodes in a Network Burst, Shafer Lab (AID 2284021).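 Note: curves fitted for decreases only so hits reduce electrodes per burst.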 The method, boiled down:
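Rat primary cortical neurons on 16-electrode MEA wells were recorded 40 min at baseline on DIV 13 or 15, then 40 min after compound (0.03-40 uM), at 37 C. Value is percent change per well, fitted in loss direction versus DMSO.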

Assay [13] in a line: CCTE_Shafer_MEA_acute_network_burst_percentage: CCTE's Neural Acute Assay for Percentage of Network Bursts, Shafer Lab (AID 2284022).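 Note: curves fitted for loss so actives lower network burst percentage.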 The method, boiled down: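 Primary rat cortical neurons on 16-electrode MEA wells, treated on DIV 13 or 15 with compound (0.03-40 uM); 40-min baseline and 40-min post-exposure recordings at 37 C. Value is percent change in spikes within network bursts versus baseline, DMSO negative control.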

Assay [14] is described as follows: CCTE_Shafer_MEA_acute_cross_correlation_area: CCTE's Neural Acute Assay for Area of Cross Correlation, Shafer Lab (AID 2284024).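 Note: area under pooled inter-electrode spike cross-correlation near zero lag as percent change from own baseline; curves fitted for loss of cross-correlation area so actives lower synchrony.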 The method, boiled down: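 Primary rat cortical neurons on 48-well MEA plates (16 electrodes/well) were recorded 40 min at baseline on DIV 13 or 15, then 40 min with compound (0.03-40 uM) at 37 C; cross-correlation area expressed as percent change from baseline.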

Assay [15] in a line: CCTE_Shafer_MEA_acute_cross_correlation_HWHM: CCTE's Neural Acute Assay for Cross Correlation at Half Width at Half Maximum, Shafer Lab (AID 2284026).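 Note: hits are a decrease in cross-correlogram half width relative to DMSO.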 The method, boiled down: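 Primary rat cortical neurons on 16-electrode MEA wells; 40-min baseline on DIV 13 or 15, then 40-min recording with compound (0.03-40 uM) at 37 C. HWHM of spike cross-correlogram expressed as percent change from baseline per well, DMSO reference.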

Assay [16] can be described thus: CCTE_Shafer_MEA_acute_synchrony_index: CCTE's Neural Acute Assay for Synchrony, Shafer Lab (AID 2284027).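 Note: network synchrony index of spontaneous spiking in primary rat cortical neurons on MEAs; fitted for loss of signal so actives lower synchrony relative to DMSO.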 The method, boiled down:
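Spontaneous firing of mature rat cortical networks is captured extracellularly on microelectrode arrays at 37 C, with wells needing ≥10 active electrodes. Each compound (0.03-40 uM) is judged by the change in synchrony index from baseline over 40 min.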

The target in assay [17] is Estrogen receptor (Homo sapiens) (UniProt P03372). Put plainly: CCTE_Deisenroth_AIME_96WELL_LUC_Active: CCTE's 96-well Estrogen Receptor Transactivation Assay with AIME metabolic competence (ERTA luciferase; metabolism positive), Deisenroth Lab (AID 2284023; active = hit-call score of the fitted dose curve at least 0.9, where 1 is the maximum). The method, boiled down:
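Chemicals pre-incubated 2 h with alginate-immobilized phenobarbital/beta-naphthoflavone-induced male Sprague Dawley rat liver S9, then medium transferred to VM7Luc4E2 cells for 24 h luciferase read-out. 10-point series 0.002 - 200 uM; fitted relative to 17beta-estradiol.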

Assay [18] has the same target. Put plainly: CCTE_Deisenroth_AIME_96WELL_LUC_Inactive: CCTE's 96-well Estrogen Receptor Transactivation Assay without AIME metabolic competence (ERTA luciferase; metabolism negative), Deisenroth Lab (AID 2284025; active = hit-call score of the fitted dose curve at least 0.9, where 1 is the maximum). The method, boiled down:
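VM7Luc4E2 breast cells, luciferase read 24 h after dosing with medium pre-incubated 2 h on alginate-water lids (metabolism negative). 10-point series 0.002–200 uM, single technical replicate, n≥4; fit relative to 17beta-estradiol.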

The nature of assay [19]: CCTE_Deisenroth_AIME_96WELL_CTox_Active: Cytotoxicity Assessment (CTOX) in CCTE's 96-well Estrogen Receptor Transactivation Assay with AIME metabolic competence (metabolism positive), Deisenroth Lab (AID 2284028; active = hit-call score of the fitted dose curve at least 0.9, where 1 is the maximum). The method, boiled down: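 Chemicals (0.002–200 uM) were first incubated 2 h with alginate-immobilized phenobarbital/beta-naphthoflavone-induced male rat liver S9; conditioned medium then went onto VM7Luc4E2 cells for 24 h, with viability read by protease-substrate fluorescence, fitted bidirectionally.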

A short description of assay [20]: CCTE_Deisenroth_AIME_96WELL_CTox_Inactive: Cytotoxicity Assessment (CTOX) in CCTE's 96-well Estrogen Receptor Transactivation Assay without AIME metabolic competence (metabolism negative), Deisenroth Lab (AID 2284029; active = hit-call score of the fitted dose curve at least 0.9, where 1 is the maximum). The method, boiled down: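 Chemicals (10-point series, 0.002-200 uM) were incubated 2 h with alginate-water microspheres lacking S9. The conditioned medium was then transferred onto VM7Luc4E2 cells for 24 h. Viability was measured by protease-substrate cleavage to a fluorescent probe, with loss of signal fitted bidirectionally; n≥4 experimental replicates.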

Inconclusive results are not listed. Active and inactive are the calls of the source. Rule for the calls, unless noted: active = hit-call score of the fitted dose curve at least 0.9, where 1 is the maximum; inactive = score below 0.9.

Estrogen receptor (Homo sapiens), sequence (P03372 whole entry, looked up): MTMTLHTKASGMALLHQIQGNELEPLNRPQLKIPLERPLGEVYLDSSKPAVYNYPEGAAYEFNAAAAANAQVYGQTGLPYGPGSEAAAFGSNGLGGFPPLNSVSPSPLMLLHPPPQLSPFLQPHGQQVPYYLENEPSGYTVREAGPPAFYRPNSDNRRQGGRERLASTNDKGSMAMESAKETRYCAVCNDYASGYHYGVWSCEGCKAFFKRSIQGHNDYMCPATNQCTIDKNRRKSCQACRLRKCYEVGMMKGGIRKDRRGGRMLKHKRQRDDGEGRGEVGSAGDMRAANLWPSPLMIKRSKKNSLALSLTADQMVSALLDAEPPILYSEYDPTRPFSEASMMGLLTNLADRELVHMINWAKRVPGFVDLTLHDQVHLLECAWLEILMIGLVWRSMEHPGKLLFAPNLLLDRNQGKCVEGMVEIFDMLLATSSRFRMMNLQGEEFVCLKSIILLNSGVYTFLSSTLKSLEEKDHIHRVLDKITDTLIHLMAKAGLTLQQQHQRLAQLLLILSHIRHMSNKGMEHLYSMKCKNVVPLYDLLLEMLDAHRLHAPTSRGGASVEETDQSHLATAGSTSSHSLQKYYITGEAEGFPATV

In the case of `C=CC(=O)OCC(F)(F)C(F)(F)C(F)(F)COC(=O)C=C`, the concentration at half-maximal activity (AC50) (in general, the midpoint of the concentration-response curve, whichever way the signal moves) in [1] was 4710 nM (active).

Consider `C[C@]12CC[C@H]3C(=CCc4cc(O)ccc43)[C@@H]1CCC2=O`, for which the outcome in [2] and in [3] was inactive.

As for `OCC(F)(F)C(F)(F)C(F)(F)C(F)(F)C(F)(F)C(F)(F)C(F)(F)C(F)(F)CO`, the compound was classed as inactive in assay [1].

On to `O=C(O)C(F)(F)C(F)(F)C(F)(F)OC(F)(F)F`, for which, in assay [1], the outcome was inactive.

Turning to `NC(O)(C(F)(F)F)C(F)(F)F`, the compound was called inactive in assay [1].

As for `NC(=O)C(F)(F)C(F)(F)C(F)(F)C(F)F`, the outcome in assay [1] was inactive.

For the compound `CCN=C1C=CC(=C(c2ccc(N(CC)CC)cc2)c2ccc(N(CC)CC)cc2)c2ccccc21`, the result in assay [2], in assay [5], in assay [9] and in assay [10] was inactive. Also, the concentration at half-maximal activity (AC50) was 92200 nM (active) in assay [3]; 545 nM (active) in assay [4]; 518 nM (active) in assay [6]; 361 nM (active) in [7]; 549 nM (active) in assay [8]; 718 nM (active) in [11]. The concentration at half-maximal activity (AC50) is 498 nM (active) in assay [12]; 762 nM (active) in assay [13]; 302 nM (active) in [14]; 883 nM (active) in assay [15]; 541 nM (active) in [16].

Turning to `CNS(=O)(=O)C(F)(F)C(F)(F)C(F)(F)C(F)(F)C(F)(F)C(F)(F)C(F)(F)C(F)(F)F`, the call in assay [1] was inactive.

For the compound `C=CC(=O)OCCC(F)(F)C(F)(F)C(F)(F)C(F)(F)F`, in assay [1], the outcome was inactive.

In the case of `OC(O)C(F)(F)C(F)(F)F`, in [1], the compound was classed as inactive.

For `O=S(=O)(O)CCC(F)(F)C(F)(F)C(F)(F)C(F)(F)C(F)(F)C(F)(F)C(F)(F)C(F)(F)F`, the outcome in assay [1] was inactive.

For `Cc1ccc(O)c(-n2nc3ccccc3n2)c1`, the outcome in assay [2], in assay [3], in assay [19] and in assay [20] was inactive. The AC50 in assay [17] was 21700 nM (active); in assay [18] it was 10200 nM (active).

As for `CCN(CCO)S(=O)(=O)C(F)(F)C(F)(F)C(F)(F)C(F)(F)C(F)(F)C(F)(F)C(F)(F)C(F)(F)F`, in assay [1], the compound was classed as inactive.

Turning to `OCCCCC(F)(F)C(F)(F)C(F)(F)C(F)(F)F`, the compound was classed as inactive in assay [1].

Regarding `OCC(F)(F)C(F)(F)C(F)(F)C(F)(F)C(F)(F)C(F)(F)CO`, the call in assay [1] was inactive.

Turning to `CO[Si](C)(CCC(F)(F)C(F)(F)C(F)(F)C(F)(F)C(F)(F)C(F)(F)F)OC`, the outcome in assay [1] was inactive.

For `FC(F)(F)C(F)(F)C(F)(F)C(F)(F)C(F)(F)C(F)(F)C(F)(F)CCI`, the result in assay [1] was inactive.

Take `OCC(F)(F)C(F)(F)C(F)(F)CO`: in assay [1], the call was inactive.

As to `NC(=O)C(F)(F)C(F)(F)C(F)(F)F`, in assay [1], the compound was classed as inactive.

Consider `O=S(=O)(O)CCC(F)(F)C(F)(F)C(F)(F)C(F)(F)F`, for which, in assay [1], the compound was classed as inactive.

Regarding `CCCCC(CC)COC(=O)c1ccc(N(C)C)cc1` (configuration not stated), the result in assay [2], in [17], in assay [19] and in assay [20] was inactive. In assay [18], the half-maximal activity concentration (AC50) was 16200 nM (active).

Turning to `OCC(O)CC(F)(F)C(F)(F)C(F)(F)C(F)(F)F` (configuration not stated), in assay [1], the compound was classed as inactive.

Take `NC(=O)C(F)(F)C(F)(F)C(F)(F)C(F)(F)C(N)=O`: the compound was called inactive in assay [1].

The values above are taken from PubChem BioAssay (EPA / NIEHS).
